From PubChem BioAssay AID1159580 (chemical genetic matrix, 2015)
In all, about 5,500 compounds went through this assay and about 2,000 (36%) were called active. About 18% were inconclusive and are not listed. This is one part of the list. Values without a mark were called inactive. Rule as the data show it: active = normalized growth mostly below about 0.91 (no sharp cut-off); inconclusive = no clear call, values can overlap the other calls; inactive = mostly above about 0.92.

Assay: chemical genetic growth profiling, strain panel (AID 1159580);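 also: tested at 20 µM; growth read once vehicle control cultures reached saturation at 30 °C; 1 = growth at the plate median or of vehicle wells; lower values mean less growth of the strain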
Conditions: growth OD
[1] = S. cerevisiae deletion strains, locus YDL101C, strain DUN1, active compounds read low
[2] = S. cerevisiae deletion strains, locus YHR030C, strain SLT2, active compounds read low

Compound: CC(C)(C)c1cc(C(C)(C)C)n(-c2ccc(N=Cc3cc(Br)cc(Br)c3O)cc2)n1
- normalized growth (S. cerevisiae deletion strains, locus YAL013W, strain DEP1, active compounds read low): 0.157 (active)
- normalized growth (S. cerevisiae deletion strains, locus YBR229C, strain ROT2, active compounds read low): 0.204 (active)
- normalized growth (S. cerevisiae deletion strains, locus YCL061C, strain MRC1, active compounds read low): 0.194 (active)
- normalized growth [1]: 0.193 (active)
- normalized growth (S. cerevisiae deletion strains, locus YDR150W, strain NUM1, active compounds read low): 0.355 (active)
- normalized growth (S. cerevisiae deletion strains, locus YEL061C, strain CIN8, active compounds read low): 0.152 (active)
- normalized growth (S. cerevisiae deletion strains, locus YGR078C, strain PAC10, active compounds read low): 0.0895 (active)
- normalized growth [2]: 0.103 (active)
- normalized growth (S. cerevisiae deletion strains, locus YHR087W, strain rtc3, active compounds read low): 0.101 (active)
- normalized growth (S. cerevisiae deletion strains, locus YJR043C, strain POL32, active compounds read low): 0.357 (active)
- normalized growth (S. cerevisiae deletion strains, locus YJR075W, strain HOC1, active compounds read low): 0.119 (active)
- normalized growth (S. cerevisiae deletion strains, locus YKL190W, strain CNB1, active compounds read low): 0.187 (active)
- normalized growth (S. cerevisiae deletion strains, locus YLR039C, strain RIC1, active compounds read low): 0.074 (active)
- normalized growth (S. cerevisiae deletion strains, locus YLR058C, strain SHM2 (second series), active compounds read low): 0.318 (active)
- normalized growth (S. cerevisiae deletion strains, locus YLR085C, strain ARP6, active compounds read low): 0.12 (active)
- normalized growth (S. cerevisiae deletion strains, locus YLR262C, strain YPT6, active compounds read low): 0.0868 (active)
- normalized growth (S. cerevisiae deletion strains, locus YML094W, strain GIM5, active compounds read low): 0.209 (active)
- normalized growth (S. cerevisiae deletion strains, locus YMR219W, strain ESC1, active compounds read low): 0.219 (active)
- normalized growth (S. cerevisiae deletion strains, locus YMR263W, strain SAP30, active compounds read low): 0.163 (active)
- normalized growth (S. cerevisiae deletion strains, locus YNL153C, strain GIM3, active compounds read low): 0.267 (active)
- normalized growth (S. cerevisiae deletion strains, locus YNL298W, strain CLA4 (second series), active compounds read low): 0.174 (active)
- normalized growth (S. cerevisiae deletion strains, locus YNL322C, strain KRE1, active compounds read low): 0.679 (active)
- normalized growth (S. cerevisiae deletion strains, locus YNR030W, strain Alg12, active compounds read low): 0.468 (active)
- normalized growth (S. cerevisiae deletion strains, locus YPL055C, strain LGE1, active compounds read low): 0.172 (active)
- normalized growth (S. cerevisiae deletion strains, locus YPL241C, strain CIN2, active compounds read low): 0.64 (active)
- normalized growth (S. cerevisiae deletion strains, locus YPR135W, strain CTF4, active compounds read low): 0.276 (active)
- normalized growth (S. cerevisiae strains, strain wild type, active compounds read low): 0.141 (active)

Compound: CN(C)c1nc(=S)ss1
- normalized growth (S. cerevisiae deletion strains, locus YAR019C, strain CDC15, active compounds read low): 0.83 (active)
- normalized growth (S. cerevisiae deletion strains, locus YBL105C, strain PKC1, active compounds read low): 0.91
- normalized growth (S. cerevisiae deletion strains, locus YBR135W, strain CKS1, active compounds read low): 0.865 (active)
- normalized growth (S. cerevisiae deletion strains, locus YBR136W, strain MEC1, active compounds read low): 0.883 (active)
- normalized growth (S. cerevisiae deletion strains, locus YBR160W, strain CDC28, active compounds read low): 0.882 (active)
- normalized growth (S. cerevisiae deletion strains, locus YDL017W, strain CDC7, active compounds read low): 0.896 (active)
- normalized growth (S. cerevisiae deletion strains, locus YDL028C, strain MPS1, active compounds read low): 0.839 (active)
- normalized growth [1]: 0.937
- normalized growth (S. cerevisiae deletion strains, locus YDL108W, strain KIN28, active compounds read low): 0.878 (active)
- normalized growth (S. cerevisiae deletion strains, locus YDL132W, strain cdc53, active compounds read low): 0.687 (active)
- normalized growth (S. cerevisiae deletion strains, locus YDL214C, strain PRR2, active compounds read low): 0.332 (active)
- normalized growth (S. cerevisiae deletion strains, locus YDR052C, strain DBF4, active compounds read low): 0.886 (active)
- normalized growth (S. cerevisiae deletion strains, locus YDR054C, strain cdc34, active compounds read low): 0.569 (active)
- normalized growth (S. cerevisiae deletion strains, locus YDR226W, strain ADK1, active compounds read low): 0.865 (active)
- normalized growth (S. cerevisiae deletion strains, locus YDR477W, strain SNF1, active compounds read low): 0.319 (active)
- normalized growth (S. cerevisiae deletion strains, locus YER123W, strain YCK3, active compounds read low): 0.186 (active)
- normalized growth (S. cerevisiae deletion strains, locus YER133W, strain GLC7, active compounds read low): 0.211 (active)
- normalized growth (S. cerevisiae deletion strains, locus YFL009W, strain cdc4, active compounds read low): 0.732 (active)
- normalized growth (S. cerevisiae deletion strains, locus YFL029C, strain CAK1, active compounds read low): 0.747 (active)
- normalized growth (S. cerevisiae deletion strains, locus YFR003C, strain YPI1, active compounds read low): 0.905
- normalized growth (S. cerevisiae deletion strains, locus YFR019W, strain FAB1, active compounds read low): 0.221 (active)
- normalized growth (S. cerevisiae deletion strains, locus YFR028C, strain CDC14, active compounds read low): 0.894
- normalized growth (S. cerevisiae deletion strains, locus YGR040W, strain KSS1, active compounds read low): 0.47 (active)
- normalized growth (S. cerevisiae deletion strains, locus YGR052W, strain FMP48, active compounds read low): 0.349 (active)
- normalized growth (S. cerevisiae deletion strains, locus YGR092W, strain DBF2, active compounds read low): 0.111 (active)
- normalized growth [2]: 0.576 (active)
- normalized growth (S. cerevisiae deletion strains, locus YHR079C, strain IRE1, active compounds read low): 0.204 (active)
- normalized growth (S. cerevisiae deletion strains, locus YHR082C, strain KSP1, active compounds read low): 0.464 (active)
- normalized growth (S. cerevisiae deletion strains, locus YHR205W, strain SCH9, active compounds read low): 0.493 (active)
- normalized growth (S. cerevisiae deletion strains, locus YIL147C, strain SLN1, active compounds read low): 0.825 (active)
- normalized growth (S. cerevisiae deletion strains, locus YJL095W, strain BCK1, active compounds read low): 0.327 (active)
- normalized growth (S. cerevisiae deletion strains, locus YJL128C, strain PBS2, active compounds read low): 0.876
- normalized growth (S. cerevisiae deletion strains, locus YJL157C, strain FAR1, active compounds read low): 0.199 (active)
- normalized growth (S. cerevisiae deletion strains, locus YJR016C, strain ILV3, active compounds read low): 0.715 (active)
- normalized growth (S. cerevisiae deletion strains, locus YJR066W, strain TOR1 (second series), active compounds read low): 0.262 (active)
- normalized growth (S. cerevisiae deletion strains, locus YJR066W, strain TOR1, active compounds read low): 0.324 (active)
- normalized growth (S. cerevisiae deletion strains, locus YKL048C, strain ELM1, active compounds read low): 0.228 (active)
- normalized growth (S. cerevisiae deletion strains, locus YKL067W, strain YNK1, active compounds read low): 0.197 (active)
- normalized growth (S. cerevisiae deletion strains, locus YKL101W, strain HSL1, active compounds read low): 0.205 (active)
- normalized growth (S. cerevisiae deletion strains, locus YKL193C, strain SDS22, active compounds read low): 0.84 (active)
- normalized growth (S. cerevisiae deletion strains, locus YKL203C, strain TOR2, active compounds read low): 0.342 (active)
- normalized growth (S. cerevisiae deletion strains, locus YLR113W, strain HOG1, active compounds read low): 0.351 (active)
- normalized growth (S. cerevisiae deletion strains, locus YLR133W, strain CKI1, active compounds read low): 0.232 (active)
- normalized growth (S. cerevisiae deletion strains, locus YLR403W, strain SFP1, active compounds read low): 0.116 (active)
- normalized growth (S. cerevisiae deletion strains, locus YML070W, strain DAK1, active compounds read low): 0.199 (active)
- normalized growth (S. cerevisiae deletion strains, locus YMR001C, strain CDC5, active compounds read low): 0.87 (active)
- normalized growth (S. cerevisiae deletion strains, locus YMR205C, strain PFK2 (second series), active compounds read low): 0.229 (active)
- normalized growth (S. cerevisiae deletion strains, locus YMR277W, strain FCP1, active compounds read low): 0.827 (active)
- normalized growth (S. cerevisiae deletion strains, locus YNL006W, strain LST8, active compounds read low): 0.501 (active)
- normalized growth (S. cerevisiae deletion strains, locus YNL020C, strain ARK1, active compounds read low): 0.189 (active)
- normalized growth (S. cerevisiae deletion strains, locus YNL161W, strain CBK1, active compounds read low): 0.869 (active)
- normalized growth (S. cerevisiae deletion strains, locus YNL183C, strain NPR1, active compounds read low): 0.341 (active)
- normalized growth (S. cerevisiae deletion strains, locus YNL207W, strain RIO2, active compounds read low): 0.865 (active)
- normalized growth (S. cerevisiae deletion strains, locus YNL222W, strain SSU72, active compounds read low): 0.861 (active)
- normalized growth (S. cerevisiae deletion strains, locus YNL307C, strain MCK1 (second series), active compounds read low): 0.162 (active)
- normalized growth (S. cerevisiae deletion strains, locus YOL078W, strain AVO1, active compounds read low): 0.807 (active)
- normalized growth (S. cerevisiae deletion strains, locus YOL136C, strain PFK27, active compounds read low): 0.165 (active)
- normalized growth (S. cerevisiae deletion strains, locus YOR061W, strain CKA2, active compounds read low): 0.217 (active)
- normalized growth (S. cerevisiae deletion strains, locus YOR119C, strain RIO1, active compounds read low): 0.325 (active)
- normalized growth (S. cerevisiae deletion strains, locus YOR231W, strain MKK1, active compounds read low): 0.211 (active)
- normalized growth (S. cerevisiae deletion strains, locus YOR329C, strain SCD5, active compounds read low): 0.88 (active)
- normalized growth (S. cerevisiae deletion strains, locus YPL031C, strain PHO85, active compounds read low): 0.21 (active)
- normalized growth (S. cerevisiae deletion strains, locus YPL153C, strain RAD53, active compounds read low): 0.16 (active)
- normalized growth (S. cerevisiae deletion strains, locus YPL204W, strain HRR25, active compounds read low): 0.202 (active)
- normalized growth (S. cerevisiae deletion strains, locus YPL209C, strain IPL1, active compounds read low): 0.872 (active)
- normalized growth (S. cerevisiae deletion strains, locus YPL256C, strain CLN2, active compounds read low): 0.393 (active)
- normalized growth (S. cerevisiae deletion strains, locus YPR025C, strain CCL1, active compounds read low): 0.881 (active)
- normalized growth (S. cerevisiae deletion strains, locus YPR106W, strain ISR1, active compounds read low): 0.934
- normalized growth (S. cerevisiae deletion strains, locus YPR111W, strain DBF20, active compounds read low): 0.913
- normalized growth (S. cerevisiae deletion strains, strain NNK1, active compounds read low): 0.921
- normalized growth (S. cerevisiae deletion strains, strain TSCII, active compounds read low): 0.706 (active)
